# Results: PubChem BioAssay AID1159580 (chemical genetic matrix, 2015)
# The whole screen tested about 5,500 compounds, of which about 2,000 (36%) were called active. Another 18% or so got no clear call; they are omitted. The list shows a part of the results. Unmarked numbers belong to inactive results. Cut-off read from the data, not from the text of the source: active = normalized growth mostly below about 0.91 (no sharp cut-off); inconclusive = no clear call, values can overlap the other calls; inactive = mostly above about 0.92.
# Experiment: chemical genetic growth profiling, strain panel (AID 1159580);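 note: tested at 20 µM; growth read once vehicle control cultures reached saturation at 30 °C; 1 = growth at the plate median or of vehicle wells; lower values mean less growth of the strain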
# Conditions: growth OD
# [1] = S. cerevisiae deletion strains, locus YBR021W, strain FUR4, hits give low values
# [2] = S. cerevisiae deletion strains, locus YBR229C, strain ROT2, hits give low values
# [3] = S. cerevisiae deletion strains, locus YCL029C, strain bik1, hits give low values
# [4] = S. cerevisiae deletion strains, locus YDL035C, strain GPR1, hits give low values
# [5] = S. cerevisiae deletion strains, locus YDL074C, strain BRE1, hits give low values
# [6] = S. cerevisiae deletion strains, locus YDL101C, strain DUN1, hits give low values
# [7] = S. cerevisiae deletion strains, locus YDL134C, strain PPH21, hits give low values
# [8] = S. cerevisiae deletion strains, locus YDL185W, strain tfp1, hits give low values
# [9] = S. cerevisiae deletion strains, locus YDL192W, strain arf1, hits give low values
# [10] = S. cerevisiae deletion strains, locus YDR101C, strain arx1, hits give low values
# [11] = S. cerevisiae deletion strains, locus YDR162C, strain NBP2, hits give low values
# [12] = S. cerevisiae deletion strains, locus YDR318W, strain mcm21, hits give low values
# [13] = S. cerevisiae deletion strains, locus YDR388W, hits give low values
# [14] = S. cerevisiae deletion strains, locus YDR502C, strain sam2, hits give low values
# [15] = S. cerevisiae deletion strains, locus YEL061C, strain CIN8, hits give low values
# [16] = S. cerevisiae deletion strains, locus YER110C, hits give low values
# [17] = S. cerevisiae deletion strains, locus YER155C, strain BEM2, hits give low values
# [18] = S. cerevisiae deletion strains, locus YER167W, strain BCK2, hits give low values
# [19] = S. cerevisiae deletion strains, locus YGL078C, strain dbp3, hits give low values
# [20] = S. cerevisiae deletion strains, locus YGL086W, strain mad1, hits give low values
# [21] = S. cerevisiae deletion strains, locus YGL248W, strain PDE1, hits give low values
# [22] = S. cerevisiae deletion strains, locus YGR135W, strain pre9, hits give low values
# [23] = S. cerevisiae deletion strains, locus YGR252W, strain gcn5, hits give low values
# [24] = S. cerevisiae deletion strains, locus YHR079C, strain IRE1 (second series), hits give low values
# [25] = S. cerevisiae deletion strains, locus YHR094C, strain hxt1, hits give low values
# [26] = S. cerevisiae deletion strains, locus YHR129C, strain ARP1, hits give low values
# [27] = S. cerevisiae deletion strains, locus YHR200W, strain rpn10, hits give low values
# [28] = S. cerevisiae deletion strains, locus YIL066C, strain RNR3, hits give low values
# [29] = S. cerevisiae deletion strains, locus YIL073C, strain SPO22, hits give low values
# [30] = S. cerevisiae deletion strains, locus YIL125W, strain kgd1, hits give low values
# [31] = S. cerevisiae deletion strains, locus YIR030C, strain dcg1, hits give low values
# [32] = S. cerevisiae deletion strains, locus YJL095W, strain BCK1, hits give low values
# [33] = S. cerevisiae deletion strains, locus YJL134W, strain LCB3, hits give low values
# [34] = S. cerevisiae deletion strains, locus YJL168C, strain set2, hits give low values
# [35] = S. cerevisiae deletion strains, locus YJL187C, strain SWE1 (second series), hits give low values
# [36] = S. cerevisiae deletion strains, locus YJR075W, strain HOC1, hits give low values
# [37] = S. cerevisiae deletion strains, locus YKL068W, hits give low values
# [38] = S. cerevisiae deletion strains, locus YKL085W, strain MDH1 (second series), hits give low values
# [39] = S. cerevisiae deletion strains, locus YKL085W, strain MDH1, hits give low values
# [40] = S. cerevisiae deletion strains, locus YKR001C, strain vps1, hits give low values
# [41] = S. cerevisiae deletion strains, locus YLR039C, strain RIC1, hits give low values
# [42] = S. cerevisiae deletion strains, locus YLR058C, strain SHM2, hits give low values
# [43] = S. cerevisiae deletion strains, locus YLR102C, strain apc9, hits give low values
# [44] = S. cerevisiae deletion strains, locus YLR268W, strain sec22, hits give low values
# [45] = S. cerevisiae deletion strains, locus YLR330W, strain CHS5, hits give low values
# [46] = S. cerevisiae deletion strains, locus YLR371W, strain rom2, hits give low values
# [47] = S. cerevisiae deletion strains, locus YLR418C, strain cdc73, hits give low values
# [48] = S. cerevisiae deletion strains, locus YML016C, strain PPZ1, hits give low values
# [49] = S. cerevisiae deletion strains, locus YML032C, strain rad52, hits give low values
# [50] = S. cerevisiae deletion strains, locus YML124C, strain tub3, hits give low values
# [51] = S. cerevisiae deletion strains, locus YMR078C, strain ctf18, hits give low values
# [52] = S. cerevisiae deletion strains, locus YMR223W, strain ubp8, hits give low values
# [53] = S. cerevisiae deletion strains, locus YMR263W, strain SAP30, hits give low values
# [54] = S. cerevisiae deletion strains, locus YMR307W, strain GAS1, hits give low values
# [55] = S. cerevisiae deletion strains, locus YNL067W, strain RPL9B, hits give low values
# [56] = S. cerevisiae deletion strains, locus YNL233W, strain BNI4, hits give low values
# [57] = S. cerevisiae deletion strains, locus YNL250W, strain rad50, hits give low values
# [58] = S. cerevisiae deletion strains, locus YNL271C, strain bni1, hits give low values
# [59] = S. cerevisiae deletion strains, locus YNL298W, strain CLA4, hits give low values
# [60] = S. cerevisiae deletion strains, locus YNL307C, strain MCK1, hits give low values
# [61] = S. cerevisiae deletion strains, locus YNR052C, strain pop2, hits give low values
# [62] = S. cerevisiae deletion strains, locus YOL006C, strain TOP1, hits give low values
# [63] = S. cerevisiae deletion strains, locus YOL012C, strain htz1
# [64] = S. cerevisiae deletion strains, locus YOL147C, strain pex11, hits give low values
# [65] = S. cerevisiae deletion strains, locus YOR061W, strain CKA2, hits give low values
# [66] = S. cerevisiae deletion strains, locus YOR069W, strain VPS5, hits give low values
# [67] = S. cerevisiae deletion strains, locus YOR136W, strain idh2, hits give low values
# [68] = S. cerevisiae deletion strains, locus YOR144C, strain elg1, hits give low values
# [69] = S. cerevisiae deletion strains, locus YOR184W, strain ser1, hits give low values
# [70] = S. cerevisiae deletion strains, locus YOR316C, strain cot1, hits give low values
# [71] = S. cerevisiae deletion strains, locus YPR119W, strain clb2, hits give low values
# [72] = S. cerevisiae deletion strains, locus YPR141C, strain kar3, hits give low values
# [73] = S. cerevisiae deletion strains, locus YPR163C, strain tif3, hits give low values
# [74] = S. cerevisiae deletion strains, locus YPR167C, strain met16, hits give low values
# [75] = S. cerevisiae deletion strains, strain wtn01, hits give low values
# [76] = S. cerevisiae strains, strain wild type, hits give low values
structure (smiles),measurement,setting,value
COc1cc2c(cc1OC)C1C(=O)c3c(O)cc4c(c3OC1CO2)C=CC(C)(C)O4 (configuration not stated),normalized growth,[1],1.01
same,normalized growth,[2],1
same,normalized growth,[3],1.01
same,normalized growth,[4],0.965
same,normalized growth,[5],0.962
same,normalized growth,[6],1.01
same,normalized growth,[7],0.985
same,normalized growth,[8],1.01
same,normalized growth,[9],0.98
same,normalized growth,[10],1.02
same,normalized growth,[11],1
same,normalized growth,[12],0.995
same,normalized growth,[13],1
same,normalized growth,[14],1.03
same,normalized growth,[15],0.989
same,normalized growth,[16],1.02
same,normalized growth,[17],1.02
same,normalized growth,[18],1
same,normalized growth,[19],1.03
same,normalized growth,[20],1.02
same,normalized growth,[21],1.01
same,normalized growth,[22],1.06
same,normalized growth,[23],1.03
same,normalized growth,[24],1.01
same,normalized growth,[25],1.02
same,normalized growth,[26],0.991
same,normalized growth,[27],1.01
same,normalized growth,[28],0.981
same,normalized growth,[29],1.08
same,normalized growth,[30],1.02
same,normalized growth,[31],1.03
same,normalized growth,[32],1.01
same,normalized growth,[33],0.998
same,normalized growth,[34],1
same,normalized growth,[35],0.997
same,normalized growth,[36],0.999
same,normalized growth,[37],1.01
same,normalized growth,[38],1.01
same,normalized growth,[39],1.01
same,normalized growth,[40],0.718 (active)
same,normalized growth,[41],0.871
same,normalized growth,[42],0.977
same,normalized growth,[43],1.02
same,normalized growth,[44],1.01
same,normalized growth,[45],0.987
same,normalized growth,[46],1.02
same,normalized growth,[47],0.988
same,normalized growth,[48],1.01
same,normalized growth,[49],1.02
same,normalized growth,[50],1.03
same,normalized growth,[51],1.03
same,normalized growth,[52],1.01
same,normalized growth,[53],1.01
same,normalized growth,[54],0.949
same,normalized growth,[55],1.01
same,normalized growth,[56],1.01
same,normalized growth,[57],1.05
same,normalized growth,[58],1.03
same,normalized growth,[59],1.01
same,normalized growth,[60],1.02
same,normalized growth,[61],1.03
same,normalized growth,[62],0.933
same,normalized growth,[63],1.33
same,normalized growth,[64],0.999
same,normalized growth,[65],0.987
same,normalized growth,[66],1.01
same,normalized growth,[67],1
same,normalized growth,[68],1.01
same,normalized growth,[69],1.01
same,normalized growth,[70],1.01
same,normalized growth,[71],1.03
same,normalized growth,[72],1.03
same,normalized growth,[73],1
same,normalized growth,[74],1.03
same,normalized growth,[75],1.01
same,normalized growth,[76],0.932
COc1cc2c(cc1OC)C1C(=O)c3c(OC)cc4c(c3OC1CO2)CCC(C)(C)O4 (configuration not stated),normalized growth,"S. cerevisiae deletion strains, locus YAL013W, strain DEP1, hits give low values",1.01
same,normalized growth,[1],1.02
same,normalized growth,[2],1.02
same,normalized growth,[3],0.987
same,normalized growth,[4],1
same,normalized growth,[5],1.03
same,normalized growth,[6],1.03
same,normalized growth,[7],1.02
same,normalized growth,[8],0.988
same,normalized growth,[9],0.983
same,normalized growth,[10],0.984
same,normalized growth,"S. cerevisiae deletion strains, locus YDR150W, strain NUM1, hits give low values",1.02
same,normalized growth,[11],1.06
same,normalized growth,[12],0.988
same,normalized growth,[13],0.99
same,normalized growth,[14],0.997
same,normalized growth,[15],1.01
same,normalized growth,[16],0.985
same,normalized growth,[17],1.02
same,normalized growth,[18],1.01
same,normalized growth,[19],0.981
same,normalized growth,[20],0.975
same,normalized growth,[21],1.02
same,normalized growth,"S. cerevisiae deletion strains, locus YGR078C, strain PAC10, hits give low values",1.03
same,normalized growth,[22],1.01
same,normalized growth,"S. cerevisiae deletion strains, locus YGR229C, strain SMI1, hits give low values",1.01
same,normalized growth,[23],0.948
same,normalized growth,"S. cerevisiae deletion strains, locus YHR030C, strain SLT2, hits give low values",1.01
same,normalized growth,[24],0.988
same,normalized growth,[25],0.987
same,normalized growth,[26],1.01
same,normalized growth,[27],0.993
same,normalized growth,[28],1.02
same,normalized growth,[29],0.948
same,normalized growth,[30],0.983
same,normalized growth,[31],0.985
same,normalized growth,[32],1.01
same,normalized growth,[33],1.01
same,normalized growth,[34],0.979
same,normalized growth,[35],1.02
same,normalized growth,"S. cerevisiae deletion strains, locus YJR043C, strain POL32, hits give low values",1
same,normalized growth,[36],1.01
same,normalized growth,"S. cerevisiae deletion strains, locus YKL009W, strain mrt4, hits give low values",0.999
same,normalized growth,[37],0.983
same,normalized growth,[38],0.978
same,normalized growth,[39],0.978
same,normalized growth,"S. cerevisiae deletion strains, locus YKL190W, strain CNB1, hits give low values",1.02
same,normalized growth,[40],0.961
same,normalized growth,[41],0.964
same,normalized growth,[42],1.02
same,normalized growth,[43],0.992
same,normalized growth,"S. cerevisiae deletion strains, locus YLR262C, strain YPT6, hits give low values",0.994
same,normalized growth,[44],0.972
same,normalized growth,[45],1.01
same,normalized growth,"S. cerevisiae deletion strains, locus YLR342W, strain FKS1 (second series), hits give low values",0.981
same,normalized growth,[46],0.988
same,normalized growth,[47],1
same,normalized growth,[48],1.02
same,normalized growth,[49],0.966
same,normalized growth,[50],0.99
same,normalized growth,[51],0.979
same,normalized growth,[52],0.973
same,normalized growth,[53],1.03
same,normalized growth,[54],0.99
same,normalized growth,[55],1.03
same,normalized growth,"S. cerevisiae deletion strains, locus YNL128W, strain TEP1, hits give low values",1.02
same,normalized growth,"S. cerevisiae deletion strains, locus YNL153C, strain GIM3, hits give low values",1.03
same,normalized growth,[56],1.04
same,normalized growth,[57],0.968
same,normalized growth,[58],0.981
same,normalized growth,[59],1
same,normalized growth,[60],0.969
same,normalized growth,"S. cerevisiae deletion strains, locus YNL322C, strain KRE1, hits give low values",1.02
same,normalized growth,[61],0.976
same,normalized growth,[62],1.04
same,normalized growth,[63],0.96
same,normalized growth,[64],0.988
same,normalized growth,[65],1.02
same,normalized growth,[66],1.01
same,normalized growth,[67],0.981
same,normalized growth,[68],0.994
same,normalized growth,[69],0.95
same,normalized growth,[70],0.98
same,normalized growth,"S. cerevisiae deletion strains, locus YPL055C, strain LGE1, hits give low values",1.05
same,normalized growth,"S. cerevisiae deletion strains, locus YPL241C, strain CIN2, hits give low values",1.01
same,normalized growth,[71],0.983
same,normalized growth,[72],0.966
same,normalized growth,[73],0.976
same,normalized growth,[74],0.983
same,normalized growth,[75],0.997
same,normalized growth,[76],1
